Test [1] has as its target Sentrin-specific protease 8 (Homo sapiens) (UniProt Q96LD8). As to the kind of experiment: human SENP8 peptidase blockers, hit retest – biochemical, luminescence, single concentration, confirmation (AID 488912;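 active = mean inhibition across replicates above about 50%, limit read from the data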). Conditions: Recombinant SENP8, Z-RLRGG-aminoluciferin luminescence, 60 min; at 12.5 µM; hits give high values.
Test [2] concerns the target Sentrin-specific protease 6 (Homo sapiens) (UniProt Q9GZR1). As to the kind of experiment: inhibition of human SENP6 catalytic domain – biochemical, luminescence, single concentration, confirmation (AID 488915). Conditions: recombinant SENP6, Z-RLRGG-aminoluciferin luminescence; at 12.5 µM; hits give high values.
Test [3] addresses Sentrin-specific protease 7 (Homo sapiens) (UniProt Q9BQF6). Nature of the test: human SENP7 peptidase blockers, hit retest – biochemical, luminescence, single concentration, confirmation (AID 488917). Conditions: recombinant SENP7, Z-RLRGG-aminoluciferin luminescence, 40 min; at 12.5 µM; hits give high values.
The next test addresses Caspase-3 (Homo sapiens) (UniProt P42574). As to the kind of experiment: human caspase-3 activity blockade, out-of-family – biochemical, single concentration, selectivity assay for SENP inhibitor project, confirmation (AID 488918;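 active = mean inhibition above about 50%, limit read from the data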;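 also: plate controls were enzyme with DMSO for no effect and wells without caspase-3 for full effect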). Conditions: purified caspase-3, Z-DEVD-aminoluciferin luminescence, 60 min; at 12.5 µM; hits give high values.
The nature of test [4]: Ultra-Glo luciferase signal interference – biochemical, single concentration, SENP8 reaction pre-completed, artefact control for SENP inhibitor project, confirmation (AID 488919;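 active = mean inhibition above about 50% when retested at one dose, limit read from the data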;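 also: plate controls were DMSO wells with completed reaction for no effect and substrate without enzyme for full effect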). The conditions noted are these: Pre-incubated SENP8/Z-RLRGG-aminoluciferin, luciferase luminescence interference; at 12.5 µM; hits give high values.

This is one part of the list. Unmarked numbers belong to inactive results. Active and inactive are the calls of the source.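 The calls were made as follows, unless noted: active = mean inhibition above about 50% in the one-dose retest (limit read from the data); inactive = the rest.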

Sequence of Caspase-3 (Homo sapiens) (P42574 28-227 limits assumed): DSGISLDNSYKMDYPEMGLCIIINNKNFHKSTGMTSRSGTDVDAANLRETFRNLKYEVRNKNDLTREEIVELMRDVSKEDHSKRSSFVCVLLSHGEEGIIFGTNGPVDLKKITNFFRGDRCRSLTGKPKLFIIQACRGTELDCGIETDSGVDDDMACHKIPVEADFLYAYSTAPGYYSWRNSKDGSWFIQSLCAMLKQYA
Sequence of Sentrin-specific protease 7 (Homo sapiens) (Q9BQF6 706-1050 limits assumed): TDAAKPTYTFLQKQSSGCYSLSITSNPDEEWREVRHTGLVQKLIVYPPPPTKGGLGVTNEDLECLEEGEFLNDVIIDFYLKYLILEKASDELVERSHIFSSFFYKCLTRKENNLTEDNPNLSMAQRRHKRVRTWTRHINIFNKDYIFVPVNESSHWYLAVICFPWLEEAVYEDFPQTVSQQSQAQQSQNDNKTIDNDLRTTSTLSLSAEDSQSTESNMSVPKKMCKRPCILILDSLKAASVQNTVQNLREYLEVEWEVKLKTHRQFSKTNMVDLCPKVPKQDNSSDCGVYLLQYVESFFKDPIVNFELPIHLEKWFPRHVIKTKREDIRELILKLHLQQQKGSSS
Sequence of Sentrin-specific protease 8 (Homo sapiens) (Q96LD8 whole entry, looked up, the tested form may be a part): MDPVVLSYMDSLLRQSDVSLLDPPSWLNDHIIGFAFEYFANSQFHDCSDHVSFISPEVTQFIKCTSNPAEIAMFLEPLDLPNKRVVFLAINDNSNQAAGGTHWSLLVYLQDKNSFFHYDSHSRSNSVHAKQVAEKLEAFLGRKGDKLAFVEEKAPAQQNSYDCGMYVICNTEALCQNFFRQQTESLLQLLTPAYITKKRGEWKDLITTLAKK
Sequence of Sentrin-specific protease 6 (Homo sapiens) (Q9GZR1 628-1112 limits assumed): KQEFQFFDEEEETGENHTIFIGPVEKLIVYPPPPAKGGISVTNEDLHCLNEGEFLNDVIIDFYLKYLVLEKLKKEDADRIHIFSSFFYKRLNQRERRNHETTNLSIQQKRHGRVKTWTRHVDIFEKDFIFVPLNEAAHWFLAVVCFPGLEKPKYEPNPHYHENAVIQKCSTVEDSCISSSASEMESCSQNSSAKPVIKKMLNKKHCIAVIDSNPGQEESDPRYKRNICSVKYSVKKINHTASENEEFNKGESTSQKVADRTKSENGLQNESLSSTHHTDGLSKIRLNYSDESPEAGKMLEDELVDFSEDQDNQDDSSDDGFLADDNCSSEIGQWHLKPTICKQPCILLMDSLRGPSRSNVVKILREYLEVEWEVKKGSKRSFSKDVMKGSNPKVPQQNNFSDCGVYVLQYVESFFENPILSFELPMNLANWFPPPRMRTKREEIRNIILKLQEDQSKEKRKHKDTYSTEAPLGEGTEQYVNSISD

As for `COc1cccc(-c2nc3cc(C)ccc3o2)c1`, the inhibition – broadly, the drop in the measured response relative to a control, in per cent – in test [1] is 96.1% (active); in test [2] it was 99.2% (active); in test [3] it was 102% (active); with Caspase-3 (Homo sapiens) it was 96.9% (active); in test [4] it was 94.2% (active).

`COc1ccccc1NC(=O)c1ccc(N2CC3CC(C2)c2cccc(=O)n2C3)c(NC(=O)c2cccnc2)c1` (stereo not given): the inhibition was 8.2% in test [1]; 5.2% in test [2]; 12.1% in test [3]; 8.9% with Caspase-3 (Homo sapiens); 3.7% in test [4].

For the molecule `CSc1ccccc1NC(=O)c1cc(C2CC2)on1`, the inhibition in test [1] is 34.7%; in test [2] it was 28.3%; in test [3], 62.8% (active); with Caspase-3 (Homo sapiens), 41.1%; in test [4], 40%.

`CSC1=N/C(=C\C=C\c2cccs2)C(=O)S1`: the inhibition in test [1] was 69.4% (active); in test [2] it was 75.6% (active); in test [3], 85.3% (active); in the test with Caspase-3 (Homo sapiens), 68.1% (active); in test [4] it was 52.2% (active).

As for `O=C(ON=C1CCN(S(=O)(=O)c2ccccc2)CC1)c1ccc(Cl)cc1`, the inhibition in test [1] is 12.5%; in test [2], 15.5%; in test [3], 3.4%; with Caspase-3 (Homo sapiens), 17.7%; in test [4], -1.9%.

For `CC(C)N(C(=O)Cn1cc(SCC(=O)N2CCCC2)c2ccccc21)C(C)C`, the inhibition in test [1] was -29.2%; in test [2], -18.1%; in test [3] it was -8.3%; with Caspase-3 (Homo sapiens) it was -6.3%; in test [4], -6.7%.

For the molecule `CC(C)(C)c1ccc(NC(=O)NCc2ccco2)cc1`, the inhibition in test [1] is -28.3%; in test [2], -17.7%; in test [3], -5.7%; in the test with Caspase-3 (Homo sapiens), -5.5%; in test [4] it was -7.2%.

Take `CC(=O)N1C(=O)/C(=C2\SC(=S)N(NC(=O)c3ccc(O)cc3)C2=O)c2ccccc21`: the inhibition in test [1] is 25.6%; in test [2] it was 79.1% (active); in test [3], 25.2%; in the test with Caspase-3 (Homo sapiens), 10.3%; in test [4], 3.7%.

With `CCOC(=O)/C(C#N)=C/c1ccc(N2CCCCC2)cc1`, the inhibition in test [1] was 25.6%; in test [2], 34.1%; in test [3] it was 65% (active); with Caspase-3 (Homo sapiens), 30.2%; in test [4], 10.6%.

Take `Nc1ccc(-c2nnc(-c3ccccc3)o2)cc1`: the inhibition in test [1] was 51.2% (active); in test [2] it was 51.4% (active); in test [3], 79.5% (active); with Caspase-3 (Homo sapiens) it was 65.7% (active); in test [4], 35.7%.

In the case of `CNc1nc(Nc2ccc(C)c(Cl)c2)nc(N)c1[N+](=O)[O-]`, the inhibition in test [1] is 97.8% (active); in test [2] it was 98.7% (active); in test [3], 103% (active); in the test with Caspase-3 (Homo sapiens), 96.9% (active); in test [4] it was 18.3%.

`CCOC(=O)c1cccc(NC(=O)c2ccc(F)cc2F)c1`: the inhibition in test [1] was 54% (active); in test [2] it was 48.2%; in test [3], 75.9% (active); with Caspase-3 (Homo sapiens), 67.9% (active); in test [4], 59.7% (active).

As for `CCc1noc(C)c1C(=O)Nc1nc2ccc(OC)cc2s1`, the inhibition in test [1] was 45.2%; in test [2], 42.8%; in test [3], 78.3% (active); with Caspase-3 (Homo sapiens), 58.3% (active); in test [4], 19.6%.

Regarding `Cc1ccc(C(=O)O/N=C(\N)c2ccccn2)cc1Cl`, the inhibition is 38.5% in test [1]; 81.3% (active) in test [2]; 27.2% in test [3]; 53.7% (active) with Caspase-3 (Homo sapiens); 50.2% (active) in test [4].

As to `COCCn1nnnc1C(c1cc2ccc(OC)cc2[nH]c1=O)N1CCc2ccccc2C1` (stereo not given), the inhibition was 12.6% in test [1]; 23% in test [2]; 2.5% in test [3]; 1% with Caspase-3 (Homo sapiens); -2% in test [4].

Regarding `O=C(NC(=O)c1ccccc1)Nc1ccccc1O`, the inhibition in test [1] was -10%; in test [2], 6.3%; in test [3], 69.7% (active); in the test with Caspase-3 (Homo sapiens) it was 73.3% (active); in test [4], 23.8%.

In the case of `Brc1ccc(-c2nnc(-c3ccccc3)o2)o1`, the inhibition is 25.1% in test [1]; 50.8% (active) in test [2]; 80.1% (active) in test [3]; 62.9% (active) in the test with Caspase-3 (Homo sapiens); 19.1% in test [4].

Regarding `COc1ccc2occ(C(=O)c3ccc(N=C(C)N(C)C)cc3)c2c1`, the inhibition in test [1] was 44.8%; in test [2], 42.5%; in test [3] it was 73% (active); in the test with Caspase-3 (Homo sapiens), 65.7% (active); in test [4], 51.3% (active).

On to `Nc1ccccc1/C=N\N=C/c1ccccc1N`, for which the inhibition is 52.9% (active) in test [1]; 45.3% in test [2]; 85.6% (active) in test [3]; 68.3% (active) with Caspase-3 (Homo sapiens); 3.9% in test [4].

Regarding `Cc1ccc(OC(=O)c2cc3ccccc3o2)cc1`, the inhibition in test [1] is 50.7% (active); in test [2], 51.4% (active); in test [3], 90.8% (active); with Caspase-3 (Homo sapiens), 46.9%; in test [4] it was 64.7% (active).

On to `N/C(=N\OC(=O)CCC1CCCCC1)c1ccccn1`, for which the inhibition was 88.5% (active) in test [1]; 88.3% (active) in test [2]; 98.2% (active) in test [3]; 90.7% (active) with Caspase-3 (Homo sapiens); 43.5% in test [4].

Turning to `O=C(O)c1ccc2c3c(cccc13)C(=O)N(OS(=O)(=O)c1ccccc1)C2=O`, the inhibition in test [1] is 36.6%; in test [2], 29.2%; in test [3], 68.5% (active); with Caspase-3 (Homo sapiens), 10.4%; in test [4], 53.8% (active).

With `O=c1[nH]c(/C=C/c2cccc(Br)c2)nc2ccccc12`, the inhibition in test [1] was 2.7%; in test [2], 1.4%; in test [3] it was 12.3%; with Caspase-3 (Homo sapiens) it was 17.6%; in test [4], 1%.

Turning to `Fc1ccc2nc(N3CCCCC3)sc2c1`, the inhibition in test [1] was 7.7%; in test [2], 78.8% (active); in test [3], 97.3% (active); in the test with Caspase-3 (Homo sapiens), 80.5% (active); in test [4], 18.4%.

As for `O=C(Nc1ccccc1)Nc1ccccc1C(=O)NCc1ccco1`, the inhibition is 2.7% in test [1]; 60.7% (active) in test [2]; 85.6% (active) in test [3]; 63.9% (active) with Caspase-3 (Homo sapiens); 66.7% (active) in test [4].

(Values after PubChem BioAssay.)
